# Results from ChEMBL document CHEMBL3988442, “University of Dundee, Small-Polar-MMV Screening Library” (2021).
# For some of these results: Potency and affinity values are given separately.
# Assays:
# Design in all cases: scale not given: direction of the effect not stated beside the values
# [1] = target: Protein translocase subunit SecA (Escherichia coli (strain K12)) (UniProt P10408); test: Assay to Identify E. coli SecA ATPase Inhibitors; assay type: functional; conditions: 30 µM
# [2] = target: T1, Ubiquitin-activating enzyme e1, putative (Leishmania donovani (strain BPK282A1)) (UniProt E9BSI1); test: Leishmania donovani Ubiquitin Activating Enzyme (LdE1); assay type: functional; conditions: 30 µM
# T1 sequence (whole entry): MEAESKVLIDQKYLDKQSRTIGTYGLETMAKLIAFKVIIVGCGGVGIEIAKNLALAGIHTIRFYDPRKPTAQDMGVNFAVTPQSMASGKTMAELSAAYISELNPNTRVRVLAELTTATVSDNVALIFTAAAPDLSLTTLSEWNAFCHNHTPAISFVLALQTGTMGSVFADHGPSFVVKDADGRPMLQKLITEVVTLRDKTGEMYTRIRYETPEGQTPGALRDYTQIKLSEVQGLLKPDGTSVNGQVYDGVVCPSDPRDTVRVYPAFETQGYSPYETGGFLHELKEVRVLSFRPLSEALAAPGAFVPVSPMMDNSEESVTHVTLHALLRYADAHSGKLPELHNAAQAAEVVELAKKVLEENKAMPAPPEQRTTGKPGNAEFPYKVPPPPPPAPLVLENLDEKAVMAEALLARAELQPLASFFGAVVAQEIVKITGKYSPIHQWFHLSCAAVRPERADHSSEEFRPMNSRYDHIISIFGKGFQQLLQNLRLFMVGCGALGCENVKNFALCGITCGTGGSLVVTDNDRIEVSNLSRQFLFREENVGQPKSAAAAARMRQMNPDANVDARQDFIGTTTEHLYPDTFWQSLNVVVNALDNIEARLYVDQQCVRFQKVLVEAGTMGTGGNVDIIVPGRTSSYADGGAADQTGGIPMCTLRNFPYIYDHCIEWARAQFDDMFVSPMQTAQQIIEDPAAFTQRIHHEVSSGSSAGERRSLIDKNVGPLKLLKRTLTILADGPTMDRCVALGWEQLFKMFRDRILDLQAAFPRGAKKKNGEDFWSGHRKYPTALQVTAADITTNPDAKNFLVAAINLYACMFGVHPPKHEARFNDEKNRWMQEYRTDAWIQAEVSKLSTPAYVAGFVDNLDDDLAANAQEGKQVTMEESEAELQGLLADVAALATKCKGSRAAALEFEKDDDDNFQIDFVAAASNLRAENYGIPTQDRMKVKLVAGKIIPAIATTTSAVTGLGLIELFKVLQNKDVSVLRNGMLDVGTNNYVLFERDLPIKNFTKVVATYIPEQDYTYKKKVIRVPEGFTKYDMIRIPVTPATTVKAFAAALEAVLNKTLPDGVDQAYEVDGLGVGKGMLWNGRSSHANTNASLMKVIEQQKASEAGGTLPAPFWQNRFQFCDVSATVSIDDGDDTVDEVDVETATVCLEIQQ
# [3] = target: AMP-activated protein kinase, AMPK (Homo sapiens) (UniProt P54646+O43741+P54619+Q9UGJ0+Q9Y478+Q13131+Q9UGI9); test: AMP-dependent Kinase enzyme assay. An in vitro enzyme assay that detects ADP turnover that is directly proportional to AMPK activity. This uses naive AMPK that is activated during the assay with MK-8722; assay type: functional; conditions: 30 µM
# [4] = target: Sialic acid-binding Ig-like lectin 9 (Homo sapiens) (UniProt Q9Y336); test: Hs-Siglec9 ALPHAscreen SOP 20170721; conditions: 10 µM
# Sialic acid-binding Ig-like lectin 9 (Homo sapiens), sequence (Q9Y336 whole entry): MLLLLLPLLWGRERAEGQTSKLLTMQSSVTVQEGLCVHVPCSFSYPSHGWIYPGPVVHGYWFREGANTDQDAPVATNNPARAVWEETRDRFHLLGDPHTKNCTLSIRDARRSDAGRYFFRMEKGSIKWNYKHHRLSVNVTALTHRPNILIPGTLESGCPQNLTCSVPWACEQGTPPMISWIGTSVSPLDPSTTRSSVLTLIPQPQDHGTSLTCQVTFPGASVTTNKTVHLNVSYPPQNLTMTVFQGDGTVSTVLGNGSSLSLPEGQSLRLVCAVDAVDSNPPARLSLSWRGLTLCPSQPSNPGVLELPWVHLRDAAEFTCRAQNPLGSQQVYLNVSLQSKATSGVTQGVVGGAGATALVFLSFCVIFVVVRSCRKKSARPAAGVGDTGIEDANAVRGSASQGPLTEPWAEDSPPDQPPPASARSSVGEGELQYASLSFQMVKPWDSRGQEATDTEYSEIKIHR
# Trypanosoma cruzi = test: Trypanosoma cruzi phosphomannomutase and mannose-1-phosphate guanylyltransferase assay; assay type: functional; conditions: 10 µM
# [5] = target: T2, Arginase-2, mitochondrial (Homo sapiens) (UniProt P78540); test: in vitro enzyme assay to detect the production of urea directly proportional to the activity of Arginase II; assay type: functional; conditions: 33.3 µM; also: in the data most compounds retested in dose-response had high values
# T2 sequence (whole entry): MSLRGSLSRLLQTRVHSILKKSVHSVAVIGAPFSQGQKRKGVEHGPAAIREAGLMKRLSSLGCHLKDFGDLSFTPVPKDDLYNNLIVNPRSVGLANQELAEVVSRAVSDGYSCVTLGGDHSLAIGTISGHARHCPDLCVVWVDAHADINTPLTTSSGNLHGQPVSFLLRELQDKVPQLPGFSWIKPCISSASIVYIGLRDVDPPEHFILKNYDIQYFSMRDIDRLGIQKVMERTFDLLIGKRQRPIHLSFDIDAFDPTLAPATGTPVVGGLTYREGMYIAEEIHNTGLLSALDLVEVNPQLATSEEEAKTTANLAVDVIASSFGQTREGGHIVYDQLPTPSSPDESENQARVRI
# [6] = target: T3, Proteasome subunit beta (Trypanosoma cruzi) (UniProt O96673); test: Trypanosoma cruzi proteasome chymotrypsin-like activity (TcProtChymo) assay.; also: in the data most compounds retested in dose-response had high values; assay type: functional; conditions: 9.37 µM
# T3 sequence (whole entry): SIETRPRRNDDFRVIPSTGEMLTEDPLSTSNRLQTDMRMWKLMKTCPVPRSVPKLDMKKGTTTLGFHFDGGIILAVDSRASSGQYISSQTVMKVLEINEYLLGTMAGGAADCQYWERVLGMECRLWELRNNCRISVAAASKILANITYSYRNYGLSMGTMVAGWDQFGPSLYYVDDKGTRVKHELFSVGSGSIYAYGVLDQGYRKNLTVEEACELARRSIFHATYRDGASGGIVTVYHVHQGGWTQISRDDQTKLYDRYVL
# Homo sapiens = species on record: Homo sapiens; test: To identify inhibition of the IFN signalling (Jak-Stat) pathway via expression of an eGFP reporter gene under the control of an IFN-stimulated response element (ISRE) containing MxA promoter.; assay type: functional; conditions: 30 µM
# [7] = target: T4, Tyrosyl-tRNA synthetase, putative (Trypanosoma cruzi (strain CL Brener)) (UniProt Q4DSP6); test: Trypanosoma cruzi tyrosyl tRNA synthetase (TcYRS) _High Tyrosine SOP; assay type: functional; conditions: 30 µM; also: in the data most compounds retested in dose-response had high values
# T4 sequence (whole entry): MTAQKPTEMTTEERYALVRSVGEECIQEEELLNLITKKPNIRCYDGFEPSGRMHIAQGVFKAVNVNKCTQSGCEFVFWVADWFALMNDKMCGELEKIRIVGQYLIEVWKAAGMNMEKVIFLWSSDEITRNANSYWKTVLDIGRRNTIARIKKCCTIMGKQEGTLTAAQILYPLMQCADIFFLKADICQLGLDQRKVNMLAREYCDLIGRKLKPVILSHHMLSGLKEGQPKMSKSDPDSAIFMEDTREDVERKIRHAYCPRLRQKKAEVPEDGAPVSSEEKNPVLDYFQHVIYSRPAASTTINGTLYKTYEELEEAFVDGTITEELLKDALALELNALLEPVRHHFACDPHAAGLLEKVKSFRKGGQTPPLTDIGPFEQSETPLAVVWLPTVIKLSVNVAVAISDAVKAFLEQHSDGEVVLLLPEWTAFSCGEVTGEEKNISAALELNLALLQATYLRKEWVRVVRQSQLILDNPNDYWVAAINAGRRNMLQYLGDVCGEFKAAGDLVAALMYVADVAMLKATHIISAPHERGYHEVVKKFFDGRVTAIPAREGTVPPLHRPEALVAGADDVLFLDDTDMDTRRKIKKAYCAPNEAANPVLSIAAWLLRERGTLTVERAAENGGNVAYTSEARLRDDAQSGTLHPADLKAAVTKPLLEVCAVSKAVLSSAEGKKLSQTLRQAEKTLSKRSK
# [8] = target: T4, Tyrosyl-tRNA synthetase, putative (Trypanosoma cruzi (strain CL Brener)); test: Trypanosoma cruzi tyrosyl tRNA synthetase (TcYRS) SOP; assay type: functional; conditions: 30 µM
# [9] = target: Chromo domain-containing protein 1 (Saccharomyces cerevisiae (strain ATCC 204508 / S288c) (Baker's yeast)) (UniProt P32657); test: ScCHD-1 Enzyme Inhibition Assay; assay type: functional; conditions: 30 µM; also: in the data most compounds retested in dose-response had high values
# Chromo domain-containing protein 1 (Saccharomyces cerevisiae (strain ATCC 204508 / S288c) (Baker's yeast)), sequence (P32657 whole entry, the tested form may be a part): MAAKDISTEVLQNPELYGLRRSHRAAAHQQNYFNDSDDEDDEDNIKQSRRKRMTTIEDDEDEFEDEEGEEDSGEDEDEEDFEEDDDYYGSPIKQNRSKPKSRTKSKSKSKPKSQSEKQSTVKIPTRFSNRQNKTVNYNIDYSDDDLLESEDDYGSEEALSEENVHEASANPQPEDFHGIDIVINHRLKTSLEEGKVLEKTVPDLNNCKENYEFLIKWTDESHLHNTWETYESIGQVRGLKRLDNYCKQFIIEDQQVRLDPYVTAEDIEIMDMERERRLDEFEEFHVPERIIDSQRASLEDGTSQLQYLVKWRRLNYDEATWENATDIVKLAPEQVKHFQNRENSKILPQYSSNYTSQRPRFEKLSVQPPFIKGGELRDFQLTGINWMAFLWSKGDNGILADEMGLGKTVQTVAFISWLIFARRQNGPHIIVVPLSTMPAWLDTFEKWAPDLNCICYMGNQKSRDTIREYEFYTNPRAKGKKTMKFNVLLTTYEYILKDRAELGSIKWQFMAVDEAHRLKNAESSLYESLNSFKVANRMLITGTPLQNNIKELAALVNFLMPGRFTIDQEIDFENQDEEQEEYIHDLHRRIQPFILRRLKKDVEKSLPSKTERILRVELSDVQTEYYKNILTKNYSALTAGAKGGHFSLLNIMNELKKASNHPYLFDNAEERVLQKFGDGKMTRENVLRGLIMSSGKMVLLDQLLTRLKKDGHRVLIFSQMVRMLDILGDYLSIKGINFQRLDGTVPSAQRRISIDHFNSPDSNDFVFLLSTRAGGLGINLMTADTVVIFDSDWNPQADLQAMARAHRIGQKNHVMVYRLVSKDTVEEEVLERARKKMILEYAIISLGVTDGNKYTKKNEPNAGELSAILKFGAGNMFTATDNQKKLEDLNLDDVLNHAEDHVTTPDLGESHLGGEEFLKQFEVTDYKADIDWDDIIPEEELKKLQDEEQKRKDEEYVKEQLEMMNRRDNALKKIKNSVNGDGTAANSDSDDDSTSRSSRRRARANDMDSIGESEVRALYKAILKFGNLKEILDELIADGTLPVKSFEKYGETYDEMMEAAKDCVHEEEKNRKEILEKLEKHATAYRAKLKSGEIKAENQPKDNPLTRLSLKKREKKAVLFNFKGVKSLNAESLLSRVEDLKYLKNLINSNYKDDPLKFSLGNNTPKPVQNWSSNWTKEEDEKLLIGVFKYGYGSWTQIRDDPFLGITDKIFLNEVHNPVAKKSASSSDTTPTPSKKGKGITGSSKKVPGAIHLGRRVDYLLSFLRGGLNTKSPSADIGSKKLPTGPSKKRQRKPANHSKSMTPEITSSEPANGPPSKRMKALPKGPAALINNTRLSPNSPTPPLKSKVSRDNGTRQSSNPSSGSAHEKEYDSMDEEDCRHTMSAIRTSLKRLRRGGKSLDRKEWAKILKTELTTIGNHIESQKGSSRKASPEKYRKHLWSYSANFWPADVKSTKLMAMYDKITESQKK
# Protein translocase subunit SecA (Escherichia coli (strain K12)), sequence (P10408 whole entry): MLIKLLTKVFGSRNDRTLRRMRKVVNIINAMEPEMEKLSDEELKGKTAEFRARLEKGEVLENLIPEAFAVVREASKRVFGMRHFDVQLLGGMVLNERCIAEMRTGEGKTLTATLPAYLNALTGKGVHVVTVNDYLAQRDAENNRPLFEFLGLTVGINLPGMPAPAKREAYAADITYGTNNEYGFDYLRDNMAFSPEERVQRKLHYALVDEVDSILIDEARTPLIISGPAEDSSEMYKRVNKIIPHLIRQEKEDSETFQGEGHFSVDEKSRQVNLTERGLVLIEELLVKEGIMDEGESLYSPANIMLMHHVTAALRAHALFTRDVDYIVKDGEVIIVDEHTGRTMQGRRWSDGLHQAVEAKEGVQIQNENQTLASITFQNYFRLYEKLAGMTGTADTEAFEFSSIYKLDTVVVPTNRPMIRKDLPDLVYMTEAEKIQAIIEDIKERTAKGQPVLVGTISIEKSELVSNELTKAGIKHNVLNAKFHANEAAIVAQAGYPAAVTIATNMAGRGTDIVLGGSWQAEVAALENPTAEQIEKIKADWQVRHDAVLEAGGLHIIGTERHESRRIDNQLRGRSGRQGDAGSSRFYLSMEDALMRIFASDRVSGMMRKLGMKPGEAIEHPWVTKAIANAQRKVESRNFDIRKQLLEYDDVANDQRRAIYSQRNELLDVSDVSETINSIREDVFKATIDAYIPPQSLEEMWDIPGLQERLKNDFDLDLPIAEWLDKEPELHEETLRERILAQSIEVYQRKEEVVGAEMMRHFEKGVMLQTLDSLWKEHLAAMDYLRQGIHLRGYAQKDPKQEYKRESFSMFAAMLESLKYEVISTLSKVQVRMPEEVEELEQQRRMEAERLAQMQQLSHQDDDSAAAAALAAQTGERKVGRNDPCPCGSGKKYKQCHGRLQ
Structure (SMILES),Percent Effect [1] [%],Percent Effect [2] [%],Percent Effect [3] [%],Percent Effect [4] [%],Percent Effect (Trypanosoma cruzi) [%],Percent Effect [5] [%],Percent Effect [6] [%],Percent Effect (Homo sapiens) [%],Percent Effect [7] [%],Percent Effect [8] [%],Percent Effect [9] [%]
CCn1nc(C)c2nc(C(C)C)nc(NCCCO)c21,-2.47,12,4.47,13.2,1.97,0.176,12.6,33.7,4.23,12.8,-6.99
Cc1csc(N2CCCN(C(=O)C3(C#N)CCCCC3)CC2)n1,-0.0182,-2.63,4.54,-2.41,-0.188,0.766,-3.34,-13.6,0.49,-2.44,10.4
O=C(c1ccc(C2CCCO2)s1)N1CCN(c2ccccc2F)CC1 (stereo unspecified),-2.34,16.2,-2.01,21.1,3.67,30,14.1,-6.24,5.82,14.6,-4.16
CC(C)CN1CCC(c2nc3c([nH]2)CC(C)(C)CNC3=O)C1 (stereo unspecified),3.37,8.11,-3.98,5.96,3.67,16.2,10.5,19.8,5.82,19.5,-2.21
CNc1cc2c(nn1)CCN(C(=O)c1ccc(-n3nccc3C)cc1)C2,-3.9,7.79,-0.653,-3.32,6.56,-1.9,11.4,14.4,6.67,9.41,-16.2
CC[C@@H](CO)NC(=O)c1coc(COc2ccc(OC)cc2)n1,-3.54,10.8,-5.65,-1.14,-2.05,-0.744,5.58,-2.06,6.45,18.5,-1.77
CC(C)c1nc2c(n1C)CCN(CC(=O)Nc1ccc(Cl)cn1)C2,-1.64,15.6,1.07,6.83,0.686,-2.32,19.8,6.83,4.76,21.2,-21.7
O=C(NCC1CC1)c1nc(COc2ccc3c(c2)OCO3)no1,0.685,4,1.6,-3.59,-7.07,-5.46,15.5,7.56,4.23,2.56,-6.83
Cc1nc(C)c(CC(=O)N2C[C@H]3CC[C@@H]2CN(C(=O)N(C)C)C3)c(=O)[nH]1,-12.8,0,-2.11,-2.97,-5.18,-1.74,-2.49,26.8,-1.07,-1.24,-2.75
CCn1cnnc1CNC(=O)c1ccc(Cl)cc1F,-2.15,16.5,-1.73,3.58,0.103,-6.24,16.6,5.91,9.38,17.7,-13.8
Cn1cnc(S(=O)(=O)N2CCCC2)c1Cl,-1.75,4.17,-5.49,-0.277,1.46,13.2,15.4,-29.7,3.16,10.3,-2.89
